# An excerpt weighted towards active compounds, which were near 5.1% of everything screened.
# TMEM16A act = TMEM16A chloride channel activators or potentiators, primary screen, cell-based, HTS; AID 623877, 2012; B-score at 10 µM; hit rate 0.3% among 340,000; HEK293 TMEM16A/YFP-H148Q/I152L, iodide quench fluorescence; hits give low values;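 active means fluorescence-ratio B-score plate-corrected deviation score at least 3 library SD below zero, with starting fluorescence score within 5 deviations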;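 further: channel opened by trigger with iodide after compound preincubation; score built on the fluorescence ratio of max minus min over baseline; more negative score means more quench and so TMEM16A activation or potentiation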
# Target sequence (Q8BHY3 whole entry, looked up): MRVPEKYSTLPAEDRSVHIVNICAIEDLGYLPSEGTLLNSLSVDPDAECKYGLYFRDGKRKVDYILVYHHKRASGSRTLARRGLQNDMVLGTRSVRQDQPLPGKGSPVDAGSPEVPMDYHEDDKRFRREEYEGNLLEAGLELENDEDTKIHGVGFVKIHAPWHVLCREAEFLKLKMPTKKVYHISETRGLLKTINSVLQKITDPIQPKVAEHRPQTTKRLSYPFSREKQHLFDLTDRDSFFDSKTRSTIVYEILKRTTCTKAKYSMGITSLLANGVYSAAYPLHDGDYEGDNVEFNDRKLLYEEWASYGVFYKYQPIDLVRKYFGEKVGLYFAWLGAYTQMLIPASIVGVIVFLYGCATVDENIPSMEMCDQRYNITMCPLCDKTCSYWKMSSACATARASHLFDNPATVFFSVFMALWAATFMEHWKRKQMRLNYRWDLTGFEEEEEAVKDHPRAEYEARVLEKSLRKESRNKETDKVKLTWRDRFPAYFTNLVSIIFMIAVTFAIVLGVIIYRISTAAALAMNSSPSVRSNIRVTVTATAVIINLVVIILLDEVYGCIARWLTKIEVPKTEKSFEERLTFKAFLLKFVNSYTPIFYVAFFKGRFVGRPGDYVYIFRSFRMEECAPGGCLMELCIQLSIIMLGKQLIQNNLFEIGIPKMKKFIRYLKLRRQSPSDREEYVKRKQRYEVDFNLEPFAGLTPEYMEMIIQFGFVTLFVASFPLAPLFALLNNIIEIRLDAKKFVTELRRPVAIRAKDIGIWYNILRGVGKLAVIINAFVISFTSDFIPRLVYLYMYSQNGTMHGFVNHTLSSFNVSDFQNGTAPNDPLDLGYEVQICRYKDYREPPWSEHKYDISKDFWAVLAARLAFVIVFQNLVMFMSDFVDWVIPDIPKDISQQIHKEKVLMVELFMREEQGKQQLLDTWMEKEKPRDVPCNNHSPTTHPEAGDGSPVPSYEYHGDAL
# GRIN3A LBD mod = binders of NR3A ligand-binding domain, primary screen, biophysical, differential scanning fluorimetry, uHTS. Glutamate receptor ionotropic, NMDA 3A (GRIN3A) ligand-binding domain. NR3A LBD differential scanning fluorimetry, Tm shift; 0% = protein alone, 100% = glycine-bound protein. Tm shift relative to glycine control, % at 25 µM. hit rate 2.5% among 340,000;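 active means melting temperature shift of at least 10% of the positive control shift, at one fixed dose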
# CRFR2-BP ag = agonists of CRF-BP/CRF-R2 complex, primary screen, cell-based, HEK293, calcium dye fluorescence, uHTS; calcium dye fluorescence (FLIPR); percent of saturating CRF peptide response; activation, % at 13.2 µM; hit rate 0.46% among 350,000; AID 588473, 2011;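 active means activation of at least 50%, plus an integration ratio under a set limit after plate pattern correction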;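 further: plate controls were neutral control wells without compound for no effect and CRF at EC100 for full effect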
# TMEM16A inh = TMEM16A chloride channel inhibitors, primary screen, cell-based, HTS; HEK293 TMEM16A/YFP iodide influx fluorescence, ionomycin; AID 588511, 2011; normalized B-score (activity score, 25-100; higher = stronger inhibition) at 10 µM; hit rate 1.2% among 310,000;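 active means ratio plate-corrected score three or more library SD toward inhibition, starting fluorescence score within five deviations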;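 further: score derived from kinetic fluorescence span divided by baseline fluorescence per well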
# CRFBP-R2 block = antagonists of CRF-BP/CRF-R2 complex, primary screen, cell-based, HEK293, calcium dye fluorescence, uHTS; hit rate 0.59% among 350,000; inhibition, % at 11.8 µM; CRF-induced calcium fluorescence;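 active means inhibition of the ligand-induced calcium signal above about 50% at the single tested concentration, limit read from the data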
# MPTP block = mitochondrial permeability transition pore inhibitors, primary screen, biochemical, isolated mouse mitochondria, absorbance; AID 602449, 2012; Ca2+ swelling absorbance, 30 min; hit rate 1.4% among 360,000; inhibition, % at 10 µM;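 active means inhibition of 50% or more, scaled per plate between neutral and stimulator controls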;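 further: 0% = DMSO wells given calcium and 100% = 1 mM EGTA wells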
# * = called active by the depositor; i = inactive; nt = no result shown.
SMILES,TMEM16A act,GRIN3A LBD mod,CRFR2-BP ag,TMEM16A inh,CRFBP-R2 block,MPTP block
COCCCNC(=O)C[C@@H]1C[C@@]2(C(=O)OC)CCCCC=C2N(CCC2=CCCCC2)C1=O,nt,nt,nt,nt,nt,0
O=C(OCC(=O)N1CCC(c2ccccc2)=N1)c1ccc(Cl)s1,i,-1,0,nt,-6,0
Cc1ccc(OCCC(=O)OCC(=O)N2CCN(S(=O)(=O)c3ccc(Cl)cc3)CC2)cc1,i,nt,7,i,-2,-1
O=C1/C(=N\S(=O)(=O)c2cccs2)C([n+]2ccccc2)=C([O-])c2ccccc21,-11*,0,-1,i,7,1
COc1ccc2c(c1)Cc1sc(NC(=O)c3ccccc3)nc1-2,i,10*,0,i,-26,-3
Cc1ccc(S(=O)(=O)Nc2cccc3c2O[C@H](CN(C)C(=O)Nc2cccc4ccccc24)[C@H](C)CN([C@H](C)CO)C3=O)cc1,i,-2,1,nt,-1,2
COc1ccc(-c2c(C)nn3c(N4CCOCC4)cc(C)nc23)cc1OC,i,-1,-1,i,13,-1
CCOC(=O)CSc1nc(N2CCOCC2)c2c(c1C#N)CC(C)(C)N(C)C2,i,-1,196*,i,-112,1
O=C(CCC1CCCCC1=O)c1ccccc1 (configuration not stated),i,1,1,i,-4,0
CCCCCNC(=O)C1CC=CCC1C(=O)O (configuration not stated),i,12*,8,i,-18,-1
O=[N+]([O-])c1cccc(/C=N/Nc2nc(NCc3ccccc3)nc(N3CCOCC3)n2)c1O,i,2,69*,i,-4,32
COc1cc(/C=N/N2CCOCC2)ccc1OCc1ccc(Cl)cc1,i,22*,0,i,-3,2
COc1ccc(C(=O)Nc2ccc(OCC(F)(F)C(F)F)c(C(F)(F)F)c2)cc1OC,i,18*,6,i,-4,1
Cc1sc(NC(=O)CN2CCOCC2)nc1-c1ccc2c(c1)CCN2S(=O)(=O)c1ccccc1,i,-3,1,25*,-26,21
COc1nc(Nc2ccc(O)cc2)nc(OC(C(F)(F)F)C(F)(F)F)n1,i,-1,0,i,13,1
COc1ccc(S(=O)(=O)N2CCN(c3ncccn3)CC2)cc1OC,i,-1,9,i,-31,-1
CCCCOc1ccc2c(c1)/C(=C(\C(Cl)=C(Cl)Cl)[N+](=O)[O-])N2,i,1,0,i,68*,2
COc1ccc(CCNC(=O)c2cc(-c3cc(Cl)ccc3O)n[nH]2)cc1OC,i,10*,-3,i,-1,43
Cc1[nH]n(-c2ccc(Br)cc2)c(=O)c1C=Nc1ccc(S(=O)(=O)Nc2nccs2)cc1,i,27*,-1,i,-5,2
O=C(COC(=O)c1ccco1)Nc1nc2c(F)c(F)c(F)cc2s1,i,-5,0,i,-3,4
CCOc1cc(C(=O)NC(C)CCc2ccccc2)cc(OCC)c1OCC (configuration not stated),i,-2,-2,i,12,1
O=C(N/N=C/C=C/c1cccc([N+](=O)[O-])c1)C(O)c1ccccc1 (configuration not stated),i,-2,-1,i,9,1
COc1cccc(/C=C/C(=O)OCC(=O)Nc2ccc(S(=O)(=O)N3CCCC3)cc2)c1,i,-2,0,i,8,2
CC(=O)Nc1ccc(S(=O)(=O)N2CCN(c3nnnn3-c3ccccc3)CC2)cc1,i,0,0,i,102*,0
O=[N+]([O-])c1cccc(-c2ccc(/C=N/NC(=S)Nc3ccccc3)o2)c1,i,15*,4,i,13,1
SMILES,TMEM16A act,GRIN3A LBD mod,CRFR2-BP ag,TMEM16A inh,CRFBP-R2 block,MPTP block
Cc1c(C(=O)NC(=S)Nc2ccc(NC(=O)c3cccs3)cc2)cccc1[N+](=O)[O-],i,11*,-1,i,-15,0
CC(C)CC1Nc2ncnc(N3CCCCC3)c2N(Cc2ccc(Br)cc2)C1=O (configuration not stated),i,-3,-1,i,-6,0
CS(=O)(=O)N(CCc1ccccc1)CC(=O)NCc1ccccc1,i,36*,4,i,2,1
CCOc1cc(C(=O)N(C)CC(=O)Nc2cccc3ccccc23)ccc1OC,i,2,-1,nt,2,-1
Oc1ccc(C=NN=C2c3ccccc3-c3ccccc32)c(O)c1,i,23*,0,nt,9,3
CC(C)(C)c1ccc(CC(=O)N2CCC2(C)C(=O)Nc2cccc3cccnc23)cc1 (configuration not stated),nt,nt,nt,nt,nt,0
CCN(c1ccccc1)S(=O)(=O)c1ccc(Cl)c(NC(=O)COC(=O)c2ccc(O)cc2)c1,i,16*,1,i,0,2
Cc1cc(C)nc(SCc2ccc(C(=O)N/N=C/c3ccncc3)cc2)n1,i,-1,-1,i,-16,1
COc1cccc(OC)c1OC(=O)c1ccccc1,i,0,2,nt,35,-1
O=C(CSc1ccsc1[N+](=O)[O-])Nc1cccc(F)c1,i,20*,-1,nt,1,33
O=C(Nc1cccc(NC(=O)c2ccc(Cl)cc2Cl)c1)c1cccnc1,i,-2,-1,i,5,0
CN(C)c1cccc(C(=O)OCC(=O)Nc2ccccc2Sc2ccccc2)c1,i,0,1,i,62*,4
O=C(Nc1cccc(F)c1)c1ccc(S(=O)(=O)N2CCCCC2)cc1,i,17*,1,i,-15,2
CCC(C)(C)c1ccc(OCCCC[n+]2ccc(C)cc2)c(C(C)(C)CC)c1,nt,-4,14,100*,-13,nt
Cc1c(/C=N/NC(=O)C(NC(=O)c2ccc3c(c2)OCO3)C(C)C)c2ccccc2n1C (configuration not stated),-5.7*,-4,96*,i,-186,32
COc1ccc(C2(C(=O)Nc3ccc(S(N)(=O)=O)cc3)CCCC2)cc1,-5.1*,7,-1,i,-49,0
Nn1c(SCC(=O)NNC(=O)c2ccccc2)nnc1-c1ccccc1F,i,-1,5,i,-2,0
Cc1cc(NS(=O)(=O)c2ccc(NC(=O)/C=C/c3cccc(Cl)c3)cc2)no1,i,16*,-1,i,31,-3

# Screens from PubChem.
